Only some compounds are listed: those with a hit (about 3.6% of all), similar ones and a draw of the others.
TWEAK Fn14 block = inhibitors of TWEAK-Fn14 signaling, primary screen, luciferase reporter cells, uHTS; TWEAK-stimulated Fn14 reporter cells, luciferase luminescence, 8 h; inhibition, % at 10 µM; actives 2% (n = 360,000); in the data active = inhibition above about 50%
LMP1 NFkB inh = EBV LMP1-driven NF-kappaB luciferase reporter inhibitors, primary screen, cell-based, luminescence, single point | LMP1-induced NF-kappaB luciferase reporter cells | inhibition, % at 12.5 µM | actives 0.69% (n = 350,000) | AID 504558, 2011; in the data active = inhibition above about 41%; inconclusive = no clear call, values can overlap the other calls;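 also: 0% = neutral control wells and 100% = reference inhibitor control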
LGR2 antag = inhibitors of bursicon-induced LGR2 CRE-luciferase signal, primary screen, cell-based, HEK293, CRE-luciferase reporter, bursicon stimulation | Drosophila bursicon receptor LGR2 (rickets) | bursicon-stimulated, 4 h | inhibition, % at 9.99 µM | actives 0.35% (n = 380,000);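 active = drop in luminescence signal, shown as inhibition above about 50% in the replicate tests, limit read from the data, passing the limit was not always enough; inconclusive = probably only some replicates passing the limit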;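 also: agonist challenge used bursicon conditioned medium at about half maximal strength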
TROY NFkB inh = inhibitors of TROY-driven NF-kB signaling, primary screen, Q293 LMP1-TROYcd cells, NF-kB luciferase, uHTS; actives 0.98% (n = 360,000); inhibition, % at 10 µM; Q293 LMP1-TROYcd NF-kB luciferase reporter, 4 h;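 active = compounds whose plate-normalised and pattern-corrected inhibition of the luciferase reporter signal at the single screening dose is 50% or more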
HSF1 inh = HSF1 inhibitors in luciferase reporter cells, primary screen, cell-based, NIH3T3, luminescence; actives 0.77% (n = 300,000); NIH3T3-HGL HSE-luciferase, MG132-induced, luminescence 8 h; hits give low values; activity change, negative = inhibition, % at 7.5 µM (by protocol); AID 2098, 2009;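 active = more than half of replicate wells show activity change below -50%, luminescence cut by over half; inconclusive = some wells, but at most half, below -50%; inactive = no replicate well below -50%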;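 also: luciferase reports HSF-1 transcriptional activity via heat shock element; 0% = median of DMSO wells and -100% = zero luminescence signal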
HSF-1 act = HSF-1 activators, primary screen, NIH3T3-HGL cells, MG132 stress, luminescence, single point | NIH3T3-HGL HSF-1 luciferase reporter, 8 h; 100% = twice DMSO control signal | actives 1.7% (n = 300,000) | activation, % at 9 µM | AID 504408, 2011;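 active = mean replicate activation of at least 50% with a set share of replicates each reaching 50%; inconclusive = only one of those two conditions met; inactive = mean below 50% and too few replicates reaching it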;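 also: 0% = median of the neutral control wells and 100% = twice that signal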
* marks the source's active call; other numbers are inactive results; ? = inconclusive; nt = not tested or not shown.

SMILES	TWEAK Fn14 block	LMP1 NFkB inh	LGR2 antag	TROY NFkB inh	HSF1 inh	HSF-1 act
COc1ccc(OC)c(NC2c3ccccc3C(=O)N2Cc2ccc3c(c2)OCO3)c1 (stereo unspecified)	4	1	-26	-11	27	51*
CC(=O)N/N=C(/C)c1ccc(NC(=O)c2csc(C)c2C)cc1	-2	-18	-66	-27	43	71*
COc1cccc(COC(=O)c2ccc3c(c2)NC(=O)C(C)S3)c1OC (stereo unspecified)	3	-10	-2	21	-77*	-82
O=C(NCc1ccccc1)C1=C[C@H](C2CCCCC2)C[C@H](OCCCCO)O1	-9	-1	-1	-29	2	-16
O=C(Nc1ccc(OC(F)(F)F)cc1)Nc1cccnc1	-6	-7	-31	-29	4	15
CC1=C(C(=O)Nc2ccccn2)C(c2ccc(Cl)cc2)NC(=S)N1 (stereo unspecified)	-22	-24	-47	-17	25	64*
Cc1ccc(C(=O)Nc2nc(-c3ccco3)c(-c3ccco3)s2)o1	83*	-8	-11	-7	nt	nt
COc1cccc(C2Nc3ccc4ccccc4c3C3=C2C(=O)CC(C)(C)C3)c1OCC(=O)O (stereo unspecified)	15	55*	7	-4	5	0
CCS(=O)(=O)NCC[C@H]1CC[C@@H](NC(=O)C2CCCCC2)[C@H](CO)O1	nt	nt	3	nt	nt	nt
Cc1cccc(-n2ncc3c(N4CCCc5ccccc54)ncnc32)c1	-10	-26	nt	-1	6	-5
COCCNC(=O)CN(C(=O)CCC(=O)Nc1nccs1)c1ccc2c(c1)OCO2	0	2	-3	3	-11	-13
O=C(N/N=C\c1cn(-c2ccccc2)nc1-c1ccccc1)c1ccc(Br)o1	55*	-3	nt	25	11	23
COc1ccc(NC(=O)CSc2c3c(nc4ccccc24)CCCC3)c(OC)c1	29	12	-9	-7	63	70*
C[C@@H]1CN([C@H](C)CO)C(=O)c2cc(NS(C)(=O)=O)ccc2O[C@@H](C)CCCCO[C@@H]1CN(C)Cc1ccc(C(=O)O)cc1	nt	nt	9	nt	nt	nt
C[C@@H]1CN([C@H](C)CO)C(=O)Cc2cc(NC(=O)Nc3cccc4ccccc34)ccc2O[C@H]1CN(C)C(=O)Nc1ccc(C(F)(F)F)cc1	nt	nt	-9	nt	nt	nt
Nc1ccc(O)cc1C(=O)OCC(=O)c1ccc(C2CCCCC2)cc1	102*	-3	-15	25	-36	-43
COc1ccc(/C=C/C(O)=C2/C(=O)NC3(C)CC2c2ccccc2O3)c(OC)c1OC (stereo unspecified)	39	-5	26	14	11	-8
O=C(Nc1ccc(N2CCCCC2)cc1)c1ccc([N+](=O)[O-])o1	45	-95	-12	24	67	91*
CN(C)C(=O)[C@H]1[C@H](CO)[C@H]2Cn3c(ccc(C4=CCCC4)c3=O)[C@@H]1N2C	nt	nt	-7	nt	nt	nt
O=S(=O)(Nc1ccc2c(c1)OCCO2)c1cccc2nsnc12	95*	38	5	84*	-59*	-67
Cc1cc(C(=O)Nc2ccc3ccccc3c2)c(C)o1	-18	-33	-59	-42	31	66*
O=C(CSC1=NNC(c2ccccn2)S1)Nc1ccccc1 (stereo unspecified)	3	-3	-18	26	-62*	-67
COc1ccc(NC(=O)Nc2ccc3c(c2)C(=O)N([C@H](C)CO)C[C@H](C)[C@@H](CN(C)C(=O)CCC(F)(F)F)OCCCC[C@H](C)O3)cc1	nt	nt	-1	nt	nt	nt
CCN(CC)CCN(C(=O)c1ccccc1OC)c1nc2ccc(F)cc2s1	-27	-2	-16	76*	nt	nt
Cn1nnnc1Sc1ncnc2scc(-c3cccc(S(C)(=O)=O)c3)c12	61*	47*	85*	27	nt	nt
SMILES	TWEAK Fn14 block	LMP1 NFkB inh	LGR2 antag	TROY NFkB inh	HSF1 inh	HSF-1 act
CCC(=O)N(C)C[C@H]1Oc2cc(C#CC3CCCC3)ccc2S(=O)(=O)N([C@H](C)CO)C[C@H]1C	nt	nt	21	nt	nt	nt
COc1ccccc1N(C)S(=O)(=O)c1ccc(C(=O)OCC(=O)c2c[nH]c3ccccc23)cc1	51*	6	26	37	7	18
C/C(=N\NS(=O)(=O)c1ccc([N+](=O)[O-])cc1)c1cccs1	-1	58*	3	-2	6	11
Cc1ccc(Cn2ccc(-c3cnc(-c4ccccc4)s3)n2)cc1	26	-1	nt	-1	24	45
O=[N+]([O-])c1ccc(F)cc1OCc1nc(-c2cccs2)no1	-86	-36	-89	-57	28	66*
N#CC(=C1C=CC(=NO)C(Cl)=C1)c1ccc(Cl)cc1	64*	-16	-15	27	nt	nt
CC1CC(=O)N(CC(=O)NCc2ccc3c(c2)OCO3)c2ccccc2S1 (stereo unspecified)	1	9	-32	31	10	23
Cc1cc(C(=O)COC(=O)c2ccc(O)cc2)c(C)n1CC1CCCO1 (stereo unspecified)	50	-15	nt	62*	-11	-21
CCN(CC)S(=O)(=O)c1ccccc1/C=N\O	62*	-3	-9	32	-18	-34
O=C(Nc1cccnc1)C1COc2ccccc2O1 (stereo unspecified)	6	4	nt	-12	-3	8
Cc1ccc(S(=O)(=O)Nc2cc3c4c(c2)CCN4C(=O)CC3)cc1	-20	-5	3	-27	35	58*
Cc1ccc2cc(NC(=O)c3cccc(F)c3)ccc2n1	7	-30	nt	-42	43	36
COc1cc(NCc2ccccc2O)c2ncccc2c1	15	-13	-10	6	38	?
C[C@@H]1CN([C@@H](C)CO)C(=O)c2cccc(NC(=O)Nc3cccc4ccccc34)c2O[C@H]1CN(C)CC1CC1	nt	nt	5	nt	nt	nt
CCN(CCCNC(=O)Cn1cc2c(n1)CCCC2)c1cccc(C)c1	-12	-6	1	-5	45	59*
COC(=O)c1[nH]c2ccccc2c1NC(=O)CN1CCN(c2cccc(Cl)c2)CC1	59*	15	9	31	3	3
C[C@@H]1CN([C@H](C)CO)C(=O)c2cc(C#Cc3ccccc3)cnc2O[C@@H]1CN(C)CC1CCOCC1	nt	nt	11	nt	nt	nt
COC(=O)CNc1c(-c2ccccc2)nc2ccc(Br)cn12	-11	9	nt	-43	17	51*
CCOc1ccc(NC(=O)C(C)SC(N)=O)cc1 (stereo unspecified)	-5	-3	-5	-16	-60*	-70
COc1cccc(CNC(=O)[C@H]2[C@H](CO)[C@H]3Cn4c(ccc(-c5ccncc5)c4=O)[C@H]3N2C)c1	nt	nt	-17	nt	nt	nt
